This excerpt belongs to a sample that is enriched for hits.
ERK EGF inh: qHTS Assay for Inhibitors of the ERK Signaling Pathway using a Homogeneous Screening Assay; Stimulation with EGF. HEK293-V1b, EGF-stimulated phospho-ERK AlphaScreen. Potency, µM (doses to about 11.5 µM), for inactives: top-dose activity change, negative = inhibition, actives largely listed as inhibitors. 130,000 tested, 0.41% active. AID 1454, 2008; active = well fitted inhibition curve with a large enough effect;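 also: plate controls were stimulated vehicle wells for no effect and unstimulated vehicle basal for full effect; nearly all actives have a fitted effect of over 55% in size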
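Readout: AlphaScreen signal for phosphorylated ERK in lysed HEK293 cells stably expressing V1b. Stimulus 25 nM EGF, 5 min, following 30 min compound exposure. Data scaled to DMSO basal and full EGF activation.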
The depositor's hits bear a star; [ ] = dose if it differs, or a comment. Potency is read from the fitted curve at half-maximal effect.

`Cc1nc2ccccc2nc1OCc1ccccc1` gave ERK EGF inh -3.1%.
`O=C(Oc1ccc(NC2=C(Cl)C(=O)c3ccccc3C2=O)cc1)c1ccc([N+](=O)[O-])cc1` gave ERK EGF inh -1.5%.
Screening CCCn1c(-c2ccc(F)cc2)nc2c(NCC(C)(C)CN(C)C)nc(C)nc21 returned ERK EGF inh -3.8%.
Screening CCCCC#Cc1nc(NC)c2ncn([C@@H]3O[C@@H](CO)[C@H](O)[C@H]3O)c2n1 returned ERK EGF inh -2.1%.
O=C(Nc1cccc(Cl)c1Cl)c1cc(S(=O)(=O)NCCc2ccccc2)ccc1F was read as ERK EGF inh 3.3%.
Screening COc1ccc(-c2nc3cnc(OC)nc3n(C3CC3)c2=O)cc1 returned ERK EGF inh -6.7%.
`O=C1C(Nc2ccccc2)=C/C(=N/S(=O)(=O)c2cccs2)c2ccccc21` gave ERK EGF inh 14.1µM*.
For CC1=NN(c2ccc([N+](=O)[O-])cc2)C(=O)/C1=C\N(C)C the results were ERK EGF inh -3.0%.
`C=C(C)C1Cc2c(ccc(C(=O)O)c2O)O1` (stereo not drawn) gave ERK EGF inh -6.7%.
Screening O=C(O)c1ccc(COc2ccccc2/C=C2\NC(=O)N(Cc3ccccc3)C2=O)cc1 returned ERK EGF inh -4.2%.
For N#Cc1ccc(NC(=O)Nc2cccc(C#N)c2)cc1 the results were ERK EGF inh -2.8%[57.5 µM].
Screening CC1=NN(CCC#N)C(=O)/C1=C/c1ccc(N(C)C)cc1 returned ERK EGF inh -3.1%.
CC(C)NC(=O)N1CC[C@@]2(CCCN(S(=O)(=O)c3ccccc3)C2)C1 was read as ERK EGF inh -0.3%.
CNC(=O)[C@H]1O[C@@H](n2cnc3c(NCc4cccc(I)c4)ncnc32)[C@H](O)[C@H]1O was read as ERK EGF inh 18.8%.
For COC(=O)N1CCC2(CCN(Cc3nccs3)CC2)CC1 the results were ERK EGF inh -6.8%.
`O=C(c1csnn1)N1CCC2(CCCN(c3ccc(-c4ccccc4)cc3)C2)CC1` gave ERK EGF inh 0.1%.
Screening Cc1onc(-c2ccccc2)c1C(=O)N/N=C/c1cccc(O)c1 returned ERK EGF inh 40.0%.
Screening c1ccc(C(c2ccccc2)N2CCC3(CCNCC3)CC2)cc1 returned ERK EGF inh -6.3%.
`CCN(CC)S(=O)(=O)c1cccc(NC(=O)c2ccc(Br)cc2)c1` gave ERK EGF inh 14.1µM*.
Screening CC(C)(C)c1ccc(-c2nnc(N)o2)cc1 returned ERK EGF inh -11.2%[57.5 µM].
`CCN(CC)C(=O)c1cccc2c1C(=O)c1ccccc1-2` gave ERK EGF inh 1.3%.
`O=C(c1ccncc1)N1CCC2(CCCN(c3ncccn3)C2)CC1` gave ERK EGF inh -14.9%.
`CCC(C)[C@@H](N)C(=O)N/N=C/c1cccc2nccnc12` (stereo partly drawn) gave ERK EGF inh -5.2%[57.5 µM].
O=C(c1cnccn1)N1CCC2(CC1)CN(c1ccccc1)C2 was read as ERK EGF inh 7.0%.
For CCCC/C=C/C(NC(=O)c1cccs1)c1ccccc1 (stereo not drawn) the results were ERK EGF inh 3.2%.
`Cc1cc(Cl)ccc1OCC(=O)N1CCCN(C(=O)COc2ccc(Cl)cc2C)CC1` gave ERK EGF inh 31.6µM*.
CC(C)C(=O)N1CCN(c2ccc(NC(=O)COc3ccccc3[N+](=O)[O-])cc2)CC1 was read as ERK EGF inh 31.6µM*.
Screening OC[C@H]1O[C@@H](n2cnc3c(Nc4ccccc4)ncnc32)[C@H](O)[C@H]1O returned ERK EGF inh -3.6%.
`O=c1c(-c2cc(O)c(O)c(O)c2)coc2cc(O)c(O)c(O)c12` gave ERK EGF inh 18.3%.
Screening CCc1c2c(nc3cccc(SC)c13)COC2 returned ERK EGF inh 2.5%.
Cn1c(=O)c(Nc2ccc(O)cc2)c2c3c(cccc31)C(=O)c1ccccc1-2 was read as ERK EGF inh 28.2µM*.
CC1=NN(c2ccccc2)C(=O)/C1=C\C=C\c1ccccc1 was read as ERK EGF inh 25.1µM*.
Cc1c(C(=O)O)cccc1-c1ccc(/C=N/Nc2ccc(Br)cc2)o1 was read as ERK EGF inh 9.1%.
Screening COc1cccc(NCc2cc(=O)oc3cc(-c4ccccc4)c(O)cc23)c1 returned ERK EGF inh 28.2µM*.
For O=C(Nc1cccc(F)c1)N1CC[C@@]2(CCCN(C(=O)c3cccc(F)c3)C2)C1 the results were ERK EGF inh 3.7%.
CN1[C@@H]2CC[C@H]1CC(OC(=O)[C@@H](CO)c1ccccc1)C2 (stereo partly drawn) was read as ERK EGF inh 1.5%[25.7 µM].
For Nc1ccc(N)c(C(=O)O)c1 the results were ERK EGF inh -10.8%[57.5 µM].
Screening CCN(CC)CCC(=O)Nc1cccc2c1C(=O)c1ccccc1C2=O returned ERK EGF inh 4.9%[57.5 µM].
For O=C(c1ccc(S(=O)(=O)Nc2ccc(F)cc2)cc1)N1CCN(c2ccccn2)CC1 the results were ERK EGF inh 5.0%.
